Test results from PubChem BioAssay (NCI).
The panel holds about 83,000 compounds, 20% with a hit somewhere; the sample as a whole holds those more often.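 In brief: 96-well plates, 48 h treatment, single concentration, percent growth endpoint.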 Values without a mark were called inactive. Calls of active or inactive are those of the source. How the source made its calls: active means growth percent below 10; inactive means the rest.

Each molecule was assayed on MDA-MB-468 breast (assay: NCI-60 one-dose screen, 48 h (100 = growth as untreated, 0 = no growth, -100 = all killed)). Details: 10 µM unless noted.

Compound	growth
Nc1ncnc2c1N=C(c1ccc3c(c1)OCO3)CC(c1cccc(Nc3ccnc4cc(Cl)ccc34)c1)N2 (stereo not given)	33.2%
COc1ccccc1Nc1nc(-c2cc3cccc(C(F)(F)F)c3oc2=O)cs1	-2.43% (active)
Nc1nc(N)c2c(n1)NC1(C=C(O)c3ccccc31)C1=C(N2)c2ccccc2C1=O (stereo not given)	127%
Cc1cc2c(C(C)C)c(O)c(O)c(/C=N/O)c2c(O)c1-c1c(C)cc2c(C(C)C)c(O)c(O)c(/C=N/O)c2c1O	20.9%
Clc1ccccc1N=Cc1ccc2c(c1)OCO2	101%
CCOC(=O)c1c(N)c(C#N)cn1-c1cc(OC)c(OC)c(OC)c1	103%
N#CC(C#N)=Cc1c(-c2ccccc2)[nH]c2ccccc12	32%
COc1ccc2[nH]cc(/C=C3/C(=O)Nc4ccc(F)cc43)c2c1	79.1%
O=C(Nc1nc(-c2ccc(Cl)cc2)nc2c1sc(=S)n2-c1ccccc1)C(F)(F)F	70.1%
CC1CCC(n2cnc3c(Cl)ncnc32)O1 (stereo not given)	96.3%
C=CCCCCCCCCC(=O)OC(C)C	97.5%
Cc1nc(-c2cc3ccccc3oc2=O)ccc1C(=O)/C=C/c1ccc(N2CCOCC2)cc1	45.6%
CCCc1ccnc(NS(=O)(=O)c2ccc(N)cc2)n1	8.05% (active)
O=c1[nH]c(CN2CCN(c3ccccc3)CC2)nc2c(Br)cc(Br)cc12	114%
CC(C)(C)n1cc(-c2ccnc(NCCNS(=O)(=O)c3ccc(Cl)cc3)c2)c(-c2cccc(O)c2)n1	32.6%
COc1cccc2c1O/C(=C\c1ccc([N+](=O)[O-])s1)C2=O	14.5%
C=C(C=O)[C@@H]1CC[C@]2(COC(C)=O)CC[C@]3(C)C(CC[C@@H]4[C@@]5(C)CC[C@H](OC(C)=O)C(C)(C)[C@@H]5CC[C@]43C)[C@@H]12 (stereo not given in full)	5.16% (active)
O=C(O)CCC(NC(=O)OCc1ccccc1)C(=O)O (stereo not given)	101%
CCN1CCC[C@H]1c1cc(O)c2c(c1OC)C[C@H]1C[C@H]3[C@H](N)C(=O)C(C(N)=O)=C(O)[C@@]3(O)C(=O)C1=C2O	-18.7% (active)
Cc1csc(-c2ccc3c(c2)COC3(CCCN(C)C)c2ccc(F)cc2)c1 (stereo not given)	31.1%

Compound	growth
COc1cc2ncnc(Nc3ccc(S(=O)(=O)Nc4nccs4)cc3)c2cc1OCCCN1CCCC1	99.2%
CC(C)CCSc1nc(Nc2ccccc2)c(C#N)c(-c2ccc(F)cc2)n1	60.6%
N=C1N=C(N)CS1	103%
COc1ccc(-c2ccc(C)n2-c2ccc(-c3nc4cc(Cl)ccc4s3)cc2)cc1	-30.7% (active)
CN1CCC(COc2cnc(-c3cccc(Cn4nc(-c5cccc(C#N)c5)ccc4=O)c3)nc2)CC1	87.4%
COC(=O)CNS(=O)(=O)c1ccc2c(c1)Cc1cc(S(=O)(=O)NCC(=O)OC)ccc1-2	84.9%
O=C1/C(=C/c2ccccc2[N+](=O)[O-])Oc2ccc(O)cc21	20.3%
CSC(=S)N/N=C(\C)c1ccccn1	-19.5% (active)
COc1cc(-c2nn(-c3ccc(C)cc3)cc2C(=O)O)ccc1O	121%
N/C(=N\c1nc2c(Cl)cccc2s1)C(Cl)(Cl)Cl	22.6%
COc1ccc(-c2nc3cc(Cl)c(Cl)cc3n2CC(=O)N=Nc2c(O)[nH]c3ccc(OC)cc23)cc1	42.4%
NS(=O)(=O)c1ccc(Nc2nc(Nc3ccccc3)nc3nnc(SCC(=O)NC4CCCCC4)n23)cc1	104%
S=c1[nH]c2cc(Cl)ccc2o1	99%
COc1cc2cn3c4ccc(O)cc4nc(N)c3c2cc1OC	-32.3% (active)
Cc1ccc(NC2CC(=O)N(c3c(C)cc(C)cc3C)C2=O)c(C)c1 (stereo not given)	114%
O=c1[nH]c(-c2ccccc2)nc(CN2CCCCC2)c1O	111%
Oc1ccc(CSc2nnc(-c3ccccc3)o2)c2cccnc12	22.9%
CCCc1nn(C)c2c(=O)[nH]c(-c3cc(S(=O)(=O)N4CCN(C)CC4)ccc3OCC)nc12	110%
O=[N+]([O-])c1ccc(NS(=O)(=O)c2ccccc2)c2ccccc12	17%
CN1CCN(CCCOc2ccc3nc(Nc4ccc(Cl)c(C(F)(F)F)c4)ccc3c2)CC1	69.5%
